Screening results (PubChem)
FMDV inh: foot and mouth disease virus antiviral activity. Potency, µM (series often up to 57.9 µM), for inactives: at the top dose activity change, negative = inhibition, actives largely listed as inhibitors. hit rate 1.2% among 410,000. FMDV antiviral cell-based qHTS. AID 1159524; calls by dose curve; tested in HEK293T cells; note: read-out not given here; potency is the fitted concentration of half-maximal effect; nearly all actives have a fitted effect of over 45% in size
HCMV inh: human cytomegalovirus inhibition; hit rate 4.5% among 410,000; activity change, negative = inhibition, % at 57.5 µM; HFF cells, HCMV-luciferase reporter, 72 h; stronger effect = lower value; in the data active = activity change below about -60%; inconclusive = no clear call, values can overlap the other calls; inactive = above about -39%
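Compounds were evaluated in HFFs infected with an HCMV luciferase reporter virus (MOI 1 PFU/cell). Luciferase in lysates collected 72 h post infection served as the replication measure.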
MARV entry inh: Marburg virus entry inhibition; AID 540276; Marburg virus pseudotyped entry inhibition, cell reporter; hit rate 1.8% among 300,000; Potency, µM (top dose mostly 37.8 µM), for the others: at the top dose activity change, negative = inhibition, hits mostly inhibitors; calls by dose curve; tested in HEK293 cells; note: potency is the fitted concentration of half-maximal effect
Vaccinia Venus: vaccinia inhibition (Venus reporter) | Vaccinia virus Venus reporter expression, fluorescence | Potency, µM (top dose mostly 36.5 µM), inactives show at the highest dose activity change, negative = inhibition, most hits filed as inhibitors | hit rate 0.46% among 330,000; calls by dose curve; tested in A549 cells; note: potency is the fitted concentration of half-maximal effect; nearly all actives have a fitted effect of over 30% in size
Lassa entry inh: Lassa virus entry inhibition; AID 540256; Potency, µM (doses to about 37.9 µM), without a hit: top-dose activity change, negative = inhibition, usual class: inhibitors; Lassa virus pseudotype entry inhibition, cell reporter; hit rate 1.2% among 300,000; calls by dose curve; tested in HEK293 cells; note: potency is the fitted concentration of half-maximal effect; nearly all actives have a fitted effect of over 50% in size
VACV mCherry inh: vaccinia inhibition (mCherry reporter); Vaccinia virus mCherry reporter infection, fluorescence; AID 720579; hit rate 0.63% among 310,000; Potency, µM (series often up to 36.5 µM), for inactives: at the top dose activity change, negative = inhibition, most hits filed as inhibitors; calls by dose curve; tested in A549 cells; note: potency is the fitted concentration of half-maximal effect; nearly all actives have a fitted effect of over 35% in size
* marks the source's active call; other numbers are inactive results; i = inactive; ? = inconclusive; · = not tested or not shown; ! = not confirmed by another sample; [ ] = another dose, or the depositor's remark. Hits are enriched below; roughly 6.5% of the tested compounds scored in any of these assays. % is set by controls: 0 for no effect and ±100 for the full control effect.

SMILES	FMDV inh	HCMV inh	MARV entry inh	Vaccinia Venus	Lassa entry inh	VACV mCherry inh
COc1ccccc1C(NC(=O)C1CCCCC1)c1c(O)ccc2ccccc12 (centres undefined)	-11%	-102*	?	-4%	5%	i
O=C(Nc1ccc2c(c1)Cc1cc([N+](=O)[O-])ccc1-2)C(F)(F)F	2%	?	20%	-12%	7%	-17%
CCS(=O)(=O)N1CC(=O)N(c2cc(Cl)ccc2C)C(C)(C(=O)NC2CCCCCC2)C1 (centres undefined)	6%	?	·	-8%	2%[46.1 µM]	-12%
O=CNc1ccc(/C=C/c2ccnc3ccccc23)cc1	·	·	·	-12%	·	-8%
CCc1ccc(NC(=O)[C@H](Cc2c[nH]c3ccccc23)NC(=O)[C@@H]2Cc3ccccc3CN2)cc1	8%	·	·	12%	·	5µM*
O=C(N/N=C/c1sc(N2CCOCC2)nc1-c1ccccc1)c1ccccc1Cl	-16%	5	9%[46.1 µM]	-20%	?	-5%
Cc1ccccc1NC(NC(=O)c1cccnc1)C(Cl)(Cl)Cl (centres undefined)	-1%	-10	-7%	-8%	0%	i
CCOC(=O)c1c(-c2ccc(F)cc2)csc1NC(=O)c1c(-c2ccccc2)noc1C	-27%	-68*	3.5µM*	16%	8.9µM*	?
CCn1c(SCc2ccc(F)cc2)nc2c(c1=O)SCC2	-15%	-23	?	-17%	-12%	-2%
Cc1ccccc1-n1sc2cc(F)ccc2c1=O	?	-98*	?	-17%	-17%	-27%
O=C(/C=C/c1ccc(F)cc1)NC(=S)N1CCCCC1c1cccnc1 (centres undefined)	14%	-11	8%[46.1 µM]	-5%	14%	?
Cn1c(-c2cccc(C(F)(F)F)c2)cc2cnc(Nc3cccc(Oc4ccccc4)c3)cc21	·	-11	·	·	·	·
COc1ccc(N2CCC(CNC(=O)Nc3ccc(OC)cc3OC)C2)cc1 (centres undefined)	-17%	-80*	7%	10µM*	-17%	-16%
FC(F)(F)c1ccc(Cl)c(Nc2nnc(-c3ccncc3)s2)c1	-21%	-12	·	3%	·	4%
CCCCOCC1CN(CCCC)S(=O)(=O)c2c(NCc3cc(OC)c(OC)c(OC)c3)cccc2O1 (centres undefined)	·	-11	·	·	·	·
CCCNS(=O)(=O)/C=C/c1ccccc1	52%	42	21%[46.1 µM]	-13%	-14%	-9%
Cc1cc(C)c(C#N)c(SCc2cn3c(C)cccc3n2)n1	-17%	-63*	7%	-20%	0%	-18%
Cc1ccc(NC(=O)CSc2nc3ccccc3nc2Cc2ccccc2)c(C)c1	-12%	0	·	-3%	-13%[46.1 µM]	-1%
Cc1cc(C(=O)NCC2CCC3(CCN(Cc4ccccc4C)CC3)O2)n(C)n1 (centres undefined)	-11%	·	·	-11%	·	-4%
COc1ccc(CNC(=O)c2cc(S(=O)(=O)N3CCCCC3)ccc2Cl)cc1OC	14µM*	-64*	?	-20%	-26%	i
O=[N+]([O-])c1ccc(N2CCN(S(=O)(=O)c3ccccc3)CC2)cc1NCc1cccnc1	?	11	?	18µM*	?	·
O=c1c2ccccc2ccc2ccccc12	7%	-104*	·	·	·	·
O=C(CCCc1c[nH]c2ccccc12)N1CCN(S(=O)(=O)c2cccs2)CC1	25µM*	-7	-27%	·	-28%	·
CCOC(=O)c1cc(OCc2csc(-c3ccccc3)n2)cc(C(=O)OCC)c1	·	·	·	-11%	·	-8%
CCc1ccccc1NC(=O)N1CCN(c2nnc(C)c3c(C)n(-c4ccccc4)nc23)CC1	-25%	-15	·	-29%	26%[46.1 µM]	-24%
SMILES	FMDV inh	HCMV inh	MARV entry inh	Vaccinia Venus	Lassa entry inh	VACV mCherry inh
CNc1ccc(Br)cc(C(=O)/C=C/c2cccc(Cl)c2Cl)c1=O	20µM*	51	·	·	·	·
CC(C)(C)OC(=O)N1CCC(c2c(C(=O)NCc3ccccn3)cnn2-c2ccccc2Cl)CC1	9%	?	·	-16%	-16%[46.1 µM]	-6%
CCN(CC)c1ccc2c(O)cc(=O)oc2c1	0%	20	15%[46.1 µM]	-7%	24%	i
CC(Nc1ncnc2ccccc12)c1ccccc1 (centres undefined)	?	-82*	?	-24%	?	i
CC(=O)CCc1oc2ccc(C)cc2c1-c1ccccc1	-18%	53	1%	-12%	4µM*	-14%
Oc1cccc(C=NNc2ccccn2)c1	37%	65	-1%	-10%	?	-8%
N#Cc1cccc(-c2nc(NCc3cccnc3)c3ccccc3n2)c1	-18%	·	·	·	·	·
O=C(CCl)Nc1cc2[nH]c(=O)[nH]c2cc1Br	?	-105*	?	?	?	?
CCCCN(Cc1cccs1)S(=O)(=O)c1ccc(-c2ccc(=O)[nH]n2)s1	9%	-68*	-3%[46.1 µM]	-23%	0%[46.1 µM]	-14%
CCOc1ccc(CC(=O)Nc2nnc3n2CCS3)cc1	16%	-61*	·	3%	-9%[46.1 µM]	-3%
CCN(CC)C(=O)C1=C(C)Nc2nc3ccccc3n2C1c1cccc(Cl)c1 (centres undefined)	-28%	-20	-9%[46.1 µM]	-9%	10%[46.1 µM]	-17%
COC(=O)c1c(C(=O)OC)c2c3ccccc3cc(C3CC3)n2c1C(=O)OC	·	·	12%[14.2 µM]	·	·	·
Cc1cccc(C)c1-n1nnnc1C(c1ccnc2ccccc12)N(CCC#N)Cc1ccccc1 (centres undefined)	?	?	·	-3%	·	-5%
O=C1CCc2ccc(OCCCCN3CCN(c4cccc(Cl)c4Cl)CC3)cc2N1	20µM*	-17	·	-28%	·	?
Cc1cc(/C=C2/NC(=O)NC2=O)c(C)n1-c1sc2c(c1C#N)CCCC2	-17%	-73*	?	-20%	4.5µM*	?
